Compound activity from PubChem.
Rows were chosen to be rich in hits. Some 3.5% of all compounds tested hit in one or more screens of this group.
MITF primary: MITF inhibitors, primary screen, biochemical, AlphaScreen, human; AlphaScreen MITF homodimerization, bead proximity signal; inhibition, % at 2.6 µM; 650,000 compounds, 0.91% hits; in the data active means inhibition above about 50%
Target sequence (O75030 whole entry, looked up): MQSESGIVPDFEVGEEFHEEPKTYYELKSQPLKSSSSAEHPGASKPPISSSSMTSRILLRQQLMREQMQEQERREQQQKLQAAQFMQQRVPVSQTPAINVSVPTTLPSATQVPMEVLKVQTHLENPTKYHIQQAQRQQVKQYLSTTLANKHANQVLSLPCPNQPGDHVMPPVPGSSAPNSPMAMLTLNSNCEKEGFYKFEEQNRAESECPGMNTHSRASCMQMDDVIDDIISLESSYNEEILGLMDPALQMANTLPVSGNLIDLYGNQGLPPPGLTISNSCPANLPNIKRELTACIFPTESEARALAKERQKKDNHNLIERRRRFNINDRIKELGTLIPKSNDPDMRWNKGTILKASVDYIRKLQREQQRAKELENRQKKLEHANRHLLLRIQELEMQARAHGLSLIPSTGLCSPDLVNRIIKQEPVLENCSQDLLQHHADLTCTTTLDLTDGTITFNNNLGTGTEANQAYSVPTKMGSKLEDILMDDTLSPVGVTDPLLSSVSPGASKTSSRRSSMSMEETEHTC
TEAD-YAP inh: TEAD-YAP interaction inhibition, primary screen, TEAD-YAP interaction inhibitor project, luminescence, HEK-TIYL cells. inhibition, % at 9.12 µM. 640,000 compounds, 1.4% hits. AID 1259422, 2018. TEAD-Gal4/YAP UAS-luciferase luminescence; in the data active means inhibition above about 32%
FBW7 act: FBW7 E3 ligase activators, primary screen, biochemical, AlphaScreen, human; F-box/WD repeat-containing protein 7 (Homo sapiens), Q969H0; AlphaScreen FBW7–phospho-cyclin E peptide binding, activator screen; normalized activity (activation), % at 26.1 µM; 650,000 compounds, 0.13% hits; AID 1259310, 2017; in the data active means normalized activity above about 1.9%;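 further: purified mutant Fbw7 with reduced substrate affinity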
GPR151 activ: activators of human GPR151, primary screen, cell-based, PathHunter beta-arrestin, luminescence; G-protein coupled receptor 151 (Homo sapiens), Q8TDV0; PathHunter beta-arrestin GPR151 cells; activation, % at 11.2 µM; 650,000 compounds, 1% hits; AID 1508602, 2020; in the data active means activation above about 4.9%
Each line names hits and unclear results; the compound was inactive in the other large screens; ! = not confirmed by another sample.

Cc1ccccc1C(=O)NCCn1cc(SCC(=O)Nc2ccc3c(c2)OCO3)c2ccccc21	none
O=[N+]([O-])c1c(Cl)cc(O)c2c1C1C=CCC1C(c1ccc(Cl)cc1)N2 (stereo unspecified)	none
CCCCNC(=O)CSc1nc(Nc2ccc3c(c2)OCO3)c2ccccc2n1	none
O=C(Oc1ccc(/C=C2\SC(=Nc3ccc4c(c3)OCO4)N(c3ccc4c(c3)OCO4)C2=O)cc1)N1CCOCC1	none
COc1ccccc1CNC(=O)c1nccnc1C(=O)O	none
COc1cccc(Cn2c(NCCO)nc3c2c(=O)n(C)c(=O)n3C)c1	TEAD-YAP inh 39
COCCNc1ccc2ncc(-c3cccc(C(C)=O)c3)n2n1	none
Cc1ccc(/C=C2/SC(=S)N(CN3CCOCC3)C2=O)o1	MITF primary 78.4
Cn1cc(-c2ccc3cnc(Nc4ccc(-n5cnc(N6CCOCC6)n5)cc4)nc3c2C2CC2)cn1	TEAD-YAP inh 81
C[C@@H]1CN(C(=O)c2nc3ccc(Cl)cn3c2CNCCc2ccc(O)cc2)C[C@H](C)O1	none
C=CCN(CC=C)Cc1cc(O)c(CN(CC=C)CC=C)cc1O	MITF primary 53
O=C(CC1c2ccccc2Oc2ccccc21)Nc1ccccn1	none
Cc1ccc(NC(=S)N2CCN(C)CC2)cc1	none
CN=c1scc(-c2cccc(Br)c2)n1/N=C/c1ccncc1	none
CCOc1ccc(C2=NC(c3ccc(C)cc3)NC(c3ccccc3O)C2)cc1 (stereo unspecified)	none
OCc1ccc(-c2cnc3ccc(NCc4ccc(F)cc4)nn23)cc1	none
O=C1c2c(O)ccc(O)c2C(=O)c2c(NCCNCCO)ccc(NCCNCCO)c21	MITF primary 52!, TEAD-YAP inh 55
Cc1ccc(NC(=O)c2cc([N+](=O)[O-])cc(Cl)c2O)c(C)c1	TEAD-YAP inh 53
Cc1ccc(C)c(CSc2ncnc3c2c(-c2ccccc2)cn3-c2ccc(F)cc2)c1	none
Cc1ccc(N=Cc2sc3ccccc3c2O)cc1	TEAD-YAP inh 80
COc1ccc2oc(-c3cccc(NC(C)=O)c3)nc2c1	TEAD-YAP inh 40
O=C(O)CCCN1C(=O)/C(=C\c2ccc(OC(F)F)cc2)SC1=S	TEAD-YAP inh 58.8
O=C(CSc1nnc(-c2ccncc2)o1)c1cccc([N+](=O)[O-])c1	none
O=C(Cn1c2ccccc2c(=O)c2ccccc21)N/N=C/c1ccccc1O	TEAD-YAP inh 45
CCOC(=O)c1oc2ccccc2c1NC(=O)c1c(F)cccc1Cl	none
CC(=O)Nc1ccc(NC(=O)c2cccc(N3CCN(c4ccccn4)CC3)n2)cc1	TEAD-YAP inh 36
COc1ccccc1Nc1ncnc2scc(-c3ccccc3)c12	none
COc1cc(Nc2cc(Nc3ccccn3)ncn2)cc(OC)c1OC	none
CCOC(=O)CN1C(=O)Nc2ccccc2C(=O)N1C(C)(C)C	none
COc1ccc(NC(=S)c2ccccn2)cc1	TEAD-YAP inh 60
CCOC(=O)C1(Cc2ccccc2C(F)(F)F)CCN(C)CC1	none
CCCC(=O)Oc1c(Sc2ccccc2[N+](=O)[O-])c(C)nn1C(C)(C)C	TEAD-YAP inh 34
O=C(O)Cc1sc(NCc2ccco2)nc1-c1cccs1	none
COc1ccc(O)c(/C=N\NC(=O)c2n[nH]c([N+](=O)[O-])n2)c1	MITF primary 53
CC(=O)c1ccc(N=Nc2ccc(O)cc2)cc1	TEAD-YAP inh 99
CC(=O)Nc1ccc(Nc2nc(Nc3nc4ccccc4n3C)nc3nc[nH]c23)cc1	none
COc1ccc(-c2cc(-c3ccccc3)nc(SCc3nc(N)nc(N4CCOCC4)n3)c2C#N)cc1	none
COc1cccc(Nc2nc(-c3ccc(OC)cc3OC)cs2)c1	TEAD-YAP inh 64
O=C1c2cccc3c(Cl)ccc(c23)C(=O)N1O	TEAD-YAP inh 45.5
CC1CCc2c(sc(NC(=O)CC34CC5CC(CC(C5)C3)C4)c2C(N)=O)C1 (stereo unspecified)	none
O=C(CSc1nc2ccccc2c(=O)n1CCCN1CCN(c2cccc(Cl)c2)CC1)NCC1CCCO1 (stereo unspecified)	none
COc1cc(/C=C\C(=O)Nn2c(-c3cccc(Cl)c3)nc3ccccc3c2=O)cc(OC)c1OC	none
Cc1ccnc(NC(c2ccncc2)c2ccc3cccnc3c2O)c1 (stereo unspecified)	MITF primary 112.9, TEAD-YAP inh 78.6
O=C(N/N=C/c1cc(Cl)cc(Br)c1O)c1ccncc1	MITF primary 98, TEAD-YAP inh 47
COc1cc2nc(Nc3ccccc3)nc(Nc3ccccc3)c2cc1OC	none
O=C(CSCc1c(F)cccc1Cl)Nc1ccccc1C(=O)NCc1ccco1	none
Clc1ccc(Nc2nccn3c(-c4ccoc4)cnc23)cc1	TEAD-YAP inh 39.6
Cc1ccccc1-n1ncc(C(C)NC(=O)c2c(C)nc3sccn23)c1C (stereo unspecified)	TEAD-YAP inh 59.0
Cc1ccc(S(=O)(=O)N2CCN(C3CCCCC3)CC2)cc1	none
Cc1ccc(-c2nc3nc4c(c(=O)n3[nH]2)CCC4)cc1	none
COc1ccc(OC)c(CN2CCN(Cc3ccc(OC)c(OC)c3OC)CC2)c1	none
CCOc1cc(/C=N/NC(=O)Cn2nnc(-c3ccccc3)n2)ccc1O	none
CCC(Sc1nc2n[nH]c(C)c2c(=N)n1-c1cccc(Cl)c1)C(=O)N1CCCC1 (stereo unspecified)	TEAD-YAP inh 48.9
CCCCCCN1C2=NCCCN2c2ccccc21	TEAD-YAP inh 36
CSC1=C(C#N)C(c2ccccc2C)C2=C(CCCC2=O)N1 (stereo unspecified)	TEAD-YAP inh 39
Cc1ccc(S(=O)(=O)N2CCN(S(=O)(=O)c3ccc(C(C)(C)C)cc3)CC2)cc1	none
COc1ccc(C2CC(C(F)(F)F)n3nc(C(=O)N4CCCCC4)cc3N2)cc1OC (stereo unspecified)	TEAD-YAP inh 38.0
Cc1cccc(CSc2nc3nc(C)c(Cc4cc(C)ccc4C)c(C)n3n2)c1	none
O=C(Nc1nc(-c2cc(Cl)sc2Cl)cs1)c1ccc([N+](=O)[O-])s1	TEAD-YAP inh 67
CN(C)/C=C1/S/C(=N/S(=O)(=O)c2ccccc2)N(C2CCCCC2)C1=O	FBW7 act 2.5
O=c1cc2ncc(-c3[nH]ncc3[N+](=O)[O-])cn2[nH]1	none
COC(=O)c1ccc(NC(=O)COC(=O)c2cc3ccccc3o2)cc1	none
Nc1c2c3c(c(O)ccc3[nH]c1=O)C(=O)c1ccccc1-2	TEAD-YAP inh 37
COc1ccc(S(=O)(=O)N(Cc2ccccc2)c2ccccc2C(=O)NCc2ccncc2)cc1	TEAD-YAP inh 56
O=C(O)CCCCCN1C(=O)/C(=C/c2ccc(O)cc2)SC1=S	none
CC(=O)OCCNc1cc(N2CCCCC2)c2noc3c2c1C(=O)c1ccccc1-3	MITF primary 57.0
CCOc1cc(C(=O)Nc2cc(-c3nc4ccccc4s3)ccc2C)cc(OCC)c1OCC	none
CCCOc1ccc(Cc2cnc(SC)nc2N)cc1	none
CC(=O)Nc1cccc(-c2cnc3c(NCC(C)C)nccn23)c1	TEAD-YAP inh 65
Cc1cc2cc(CCNS(=O)(=O)c3ccc([N+](=O)[O-])cc3)c(=O)[nH]c2cc1C	TEAD-YAP inh 45
